# Experimental data reported in the supplement of paper PMC8728848.
# The full list was thinned out, with the strongest signals kept by preference.
# B1: AidA (Burkholderia cenocepacia) (protein)
# chain: MSRVTDVLVSFDTETILKKYPNPSKNPAAPTLIDWRYVYMVTNQDNVISGQAGGELDLKAQVGDLIRWRETSLSLGFENQVVFYKFIGNVGNDLISTPTPRVAEASIPVPNTSKPEVPTCQKVANYYWSSECLKVGRVTYHFQFQIIDRNCQSQGCFSWDPFISIHN
# Columns and labels:
# Test in all cases: glycan array binding signal (z-score within array); higher = stronger binding
# Conditions in all cases: glycan notation: IUPAC condensed, linker removed
# [1] = target: GlcNAc(b1-2)Man(a1-3)[GlcNAc(b1-4)][GlcNAc(b1-2)Man(a1-6)]Man(b1-4)GlcNAc(b1-4)[Fuc(a1-6)]GlcNAc
# Procedure, shortened: (§1)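 The Consortium for Functional Glycomics database supplied 3228 glycan arrays, of which those lacking an available protein sequence were dropped. The binding signal, a within-array Z-score, was averaged across arrays of the same protein sequence and across linkers. Negative scores can be read as non-binding.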
# [2] = target: GlcNAc(b1-3)Gal(b1-4)GlcNAc(b1-2)[GlcNAc(b1-3)Gal(b1-4)GlcNAc(b1-6)]Man(a1-6)[GlcNAc(b1-3)Gal(b1-4)GlcNAc(b1-2)Man(a1-3)]Man(b1-4)GlcNAc(b1-4)GlcNAc
# Procedure, shortened: as §1
# [3] = target: GlcNAc(b1-3)Gal(b1-4)GlcNAc(b1-3)Gal(b1-4)GlcNAc
# Procedure, shortened: as §1
# [4] = target: GlcNAc(b1-3)Gal(b1-4)GlcNAc(b1-3)Gal(b1-4)GlcNAc(b1-3)Gal(b1-4)GlcNAc(b1-3)Gal(b1-4)GlcNAc(b1-2)Man(a1-3)[GlcNAc(b1-3)Gal(b1-4)GlcNAc(b1-3)Gal(b1-4)GlcNAc(b1-3)Gal(b1-4)GlcNAc(b1-3)Gal(b1-4)GlcNAc(b1-2)Man(a1-6)]Man(b1-4)GlcNAc(b1-4)[Fuc(a1-6)]GlcNAc
# Procedure, shortened: as §1
# [5] = target: GlcNAc(b1-3)Gal(b1-4)GlcNAc(b1-3)[GlcNAc(b1-3)Gal(b1-4)GlcNAc(b1-3)]GalNAc
# Procedure, shortened: as §1
# [6] = target: GlcNAc(b1-3)Gal(b1-4)GlcNAc(b1-6)[Gal(b1-3)]GalNAc
# Procedure, shortened: as §1
# GlcNAc(b1-3)Man = target: GlcNAc(b1-3)Man
# Procedure, shortened: as §1
# [7] = target: Man(a1-2)Man(a1-3)[Man(a1-2)Man(a1-6)]Man
# Procedure, shortened: as §1
# [8] = target: Man(a1-2)Man(a1-3)[Man(a1-2)Man(a1-6)]Man(a1-6)[Man(a1-2)Man(a1-2)Man(a1-3)]Man(b1-4)GlcNAc(b1-4)GlcNAc
# Procedure, shortened: as §1
# [9] = target: Man(a1-2)Man(a1-6)[Man(a1-3)]Man(a1-6)[Man(a1-2)Man(a1-2)Man(a1-3)]Man
# Procedure, shortened: as §1
# [10] = target: Man(a1-3)[Man(a1-6)]Man(b1-4)GlcNAc(b1-4)GlcNAc
# Procedure, shortened: as §1
# [11] = target: Man(a1-3)[Man(a1-6)]Man(b1-4)GlcNAc(b1-4)[Fuc(a1-6)]GlcNAc
# Procedure, shortened: as §1
# Neu5Ac(a2-3)Gal = target: Neu5Ac(a2-3)Gal
# Procedure, shortened: as §1
# [12] = target: Neu5Ac(a2-3)Gal(b1-3)GalNAc
# Procedure, shortened: as §1
# [13] = target: Neu5Ac(a2-3)Gal(b1-3)GlcNAc(b1-3)Gal(b1-3)GlcNAc
# Procedure, shortened: as §1
# [14] = target: Neu5Ac(a2-3)Gal(b1-4)GlcNAc(b1-2)Man
# Procedure, shortened: as §1
# [15] = target: Neu5Ac(a2-3)Gal(b1-4)GlcNAc(b1-3)Gal(b1-4)GlcNAc(b1-6)[Gal(b1-3)]GalNAc
# Procedure, shortened: as §1
# [16] = target: Neu5Ac(a2-3)Gal(b1-4)GlcNAc(b1-6)[Neu5Ac(a2-3)Gal(b1-3)]GalNAc
# Procedure, shortened: as §1
# [17] = target: Neu5Ac(a2-3)Gal(b1-4)[Fuc(a1-3)]GlcNAc(b1-3)GalNAc
# Procedure, shortened: as §1
# [18] = target: Neu5Ac(a2-3)Gal6S(b1-4)GlcNAc
# Procedure, shortened: as §1
# [19] = target: Neu5Ac(a2-3)[GalNAc(b1-4)]Gal(b1-4)GlcNAc
# Procedure, shortened: as §1
# [20] = target: Neu5Ac(a2-6)Gal(b1-4)GlcNAc(b1-2)Man(a1-3)Man(b1-4)GlcNAc(b1-4)GlcNAc
# Procedure, shortened: as §1
# [21] = target: Neu5Ac(a2-6)Gal(b1-4)GlcNAc(b1-2)Man(a1-3)[GlcNAc(b1-2)Man(a1-6)]Man(b1-4)GlcNAc(b1-4)GlcNAc
# Procedure, shortened: as §1
# [22] = target: Neu5Ac(a2-6)Gal(b1-4)GlcNAc(b1-2)Man(a1-6)Man(b1-4)GlcNAc(b1-4)GlcNAc
# Procedure, shortened: as §1
# [23] = target: Neu5Ac(a2-6)Gal(b1-4)GlcNAc(b1-2)Man(a1-6)[Man(a1-3)]Man(b1-4)GlcNAc(b1-4)GlcNAc
# Procedure, shortened: as §1
# [24] = target: Neu5Ac(a2-6)Gal(b1-4)GlcNAc(b1-6)[Gal(b1-3)]GalNAc
# Procedure, shortened: as §1
# [25] = target: Neu5Ac(a2-6)GlcNAc(b1-4)GlcNAc(b1-4)GlcNAc
# Procedure, shortened: as §1
# Neu5Ac(b2-6)GalNAc = target: Neu5Ac(b2-6)GalNAc
# Procedure, shortened: as §1
# [26] = target: Neu5Gc(a2-8)Neu5Gc(a2-3)Gal(b1-4)GlcNAc(b1-3)Gal(b1-4)GlcNAc
# Procedure, shortened: as §1
binder,measurement,setting,value
B1,glycan array binding signal (z-score),[1],-0.375
same,glycan array binding signal (z-score),[2],2.61
same,glycan array binding signal (z-score),[3],0.86
same,glycan array binding signal (z-score),[4],-0.735
same,glycan array binding signal (z-score),[5],-0.928
same,glycan array binding signal (z-score),[6],-0.57
same,glycan array binding signal (z-score),GlcNAc(b1-3)Man,-0.022
same,glycan array binding signal (z-score),[7],-0.113
same,glycan array binding signal (z-score),[8],0.274
same,glycan array binding signal (z-score),[9],-0.364
same,glycan array binding signal (z-score),[10],-0.131
same,glycan array binding signal (z-score),[11],1.97
same,glycan array binding signal (z-score),Neu5Ac(a2-3)Gal,-0.347
same,glycan array binding signal (z-score),[12],-0.739
same,glycan array binding signal (z-score),[13],-0.146
same,glycan array binding signal (z-score),[14],1.58
same,glycan array binding signal (z-score),[15],-0.559
same,glycan array binding signal (z-score),[16],-0.108
same,glycan array binding signal (z-score),[17],1.86
same,glycan array binding signal (z-score),[18],-0.261
same,glycan array binding signal (z-score),[19],-0.388
same,glycan array binding signal (z-score),[20],-0.123
same,glycan array binding signal (z-score),[21],-0.443
same,glycan array binding signal (z-score),[22],-0.428
same,glycan array binding signal (z-score),[23],0.17
same,glycan array binding signal (z-score),[24],-0.153
same,glycan array binding signal (z-score),[25],-0.74
same,glycan array binding signal (z-score),Neu5Ac(b2-6)GalNAc,0.412
same,glycan array binding signal (z-score),[26],-0.459
